Screening results (PubChem BioAssay)
TSHR ag – qHTS Assay for Agonists of the Thyroid Stimulating Hormone Receptor. Thyrotropin receptor (Homo sapiens), P16473. HEK293-CNG-TSHR cells (CNG channel as cAMP sensor), membrane potential dye, cAMP. Potency, µM (top dose mostly 57.1 µM), actives largely listed as activators. actives 0.48% (n = 73,000). AID 926, 2007; active = well fitted activation curve with a large enough effect in the main read-out, with a control signal flat, not every such curve was filed as active; inconclusive = small, poorly fitted or top-dose-only effect, or a change in a side signal; inactive = no such curve, though single readings can be large or run the other way; reference of the percent scale not stated here;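 also: the control signal comes from parental cells without the receptor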
Target sequence (P16473 whole entry, looked up): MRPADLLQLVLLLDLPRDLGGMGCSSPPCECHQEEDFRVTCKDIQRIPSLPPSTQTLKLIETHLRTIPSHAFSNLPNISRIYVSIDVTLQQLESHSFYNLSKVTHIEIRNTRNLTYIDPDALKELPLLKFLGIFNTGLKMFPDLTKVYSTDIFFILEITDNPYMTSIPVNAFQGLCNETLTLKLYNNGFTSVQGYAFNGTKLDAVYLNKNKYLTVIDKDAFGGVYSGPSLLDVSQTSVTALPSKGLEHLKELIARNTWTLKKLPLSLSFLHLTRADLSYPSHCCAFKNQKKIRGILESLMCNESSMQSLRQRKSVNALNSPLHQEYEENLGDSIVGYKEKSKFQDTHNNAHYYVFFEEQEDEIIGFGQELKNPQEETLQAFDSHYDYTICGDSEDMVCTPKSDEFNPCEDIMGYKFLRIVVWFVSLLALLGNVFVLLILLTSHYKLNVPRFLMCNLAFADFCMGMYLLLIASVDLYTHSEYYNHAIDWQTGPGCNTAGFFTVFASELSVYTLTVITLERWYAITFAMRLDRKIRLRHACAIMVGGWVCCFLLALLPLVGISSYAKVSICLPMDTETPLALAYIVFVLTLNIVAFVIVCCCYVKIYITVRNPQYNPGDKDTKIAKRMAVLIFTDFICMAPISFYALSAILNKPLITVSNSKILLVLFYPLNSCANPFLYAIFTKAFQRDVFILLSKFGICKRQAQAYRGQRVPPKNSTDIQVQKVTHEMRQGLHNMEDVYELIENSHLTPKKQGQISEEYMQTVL
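HEK 293 cells stably expressing TSHR and a cAMP-gated CNG channel; parental CNG-only cells as counterscreen. Cells preloaded 60 min with membrane potential dye plus 100 uM RO 20-1724, then compound 30 min; fluorescence read at 590 nm.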
HEK293 cAMP cs – qHTS Assay for Agonists of the Thyroid Stimulating Hormone Receptor: Activators of Intracellular cAMP Concentrations in Parental HEK 293; parental HEK293 CNG cAMP sensor, membrane potential fluorescence; actives 2.5% (n = 73,000); Potency, µM (top dose mostly 57.1 µM), hits mostly activators; AID 938, 2007; also: nearly all actives have a fitted effect of over 55% in size
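Parental HEK 293 cells stably expressing a cAMP-gated CNG channel were loaded with membrane potential dye containing 100 uM RO 20-1724 for 60 min. Compound added for 30 min; depolarization read as fluorescence intensity at 590 nm.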
Peg3 imprint – qHTS Assay for Compounds that Induce Erasure of Genomic Imprints; mouse ES Peg3-LacZ reporter, beta-gal luminescence, 40 h; Potency, µM (highest dose often 60.7 µM), most hits filed as activators; actives 0.02% (n = 110,000); AID 1948, 2009
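Imprint erasure is scored as LacZ activity from the silenced maternal Peg3 allele in feeder-free female ES cells cultured 40 h with LIF. Luminescence is normalized to in-plate negative controls and fitted to the Hill equation.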
A number is an active result; 0 = inactive; ? = inconclusive; - = no result shown; [ ] = remark or other dose. The entries come from a sample that favours hits as a whole. Unless noted, calls follow the shape of the dose curve; as a rule, active = well fitted activation curve with a large enough effect; inconclusive = small, poorly fitted or top-dose-only effect; inactive = no such curve, though single readings can be large or run the other way.

SMILES	TSHR ag	HEK293 cAMP cs	Peg3 imprint
CCCC[C@@H]1C[C@H]1C(NC(=O)c1ccccc1)c1ccc(C(=O)OC)cc1 (some centres undefined)	?	16µM	0
CS(=O)(=O)N1CCN(c2ccccc2NC(=O)c2cccs2)CC1	?	?	0
COc1ccc(C(=O)N2CCC[C@@]3(CCN(c4ccccc4)C3)C2)cc1	?	13µM	-
Cc1cc(Nc2cccc(C)c2C)n2cnnc2n1	-	-	0[10.9 µM]
Cc1occc1-c1nnc(SCC(=O)Nc2ccccc2)n1Cc1ccccc1	?	?	0
Cc1ccc(-c2noc(CCC(=O)NC3CCN(Cc4ccccc4)CC3)n2)cc1	?	?	0
CC(=O)NCCSC(=O)c1ccc(F)cc1	?	3.2µM	0
C=C[C@@]1(C)CC(=O)[C@@]2(O)[C@@]3(C)[C@@H](O)CCC(C)(C)[C@@H]3[C@H](OC(=O)CCN(C)C)[C@H](OC(C)=O)[C@@]2(C)O1	?	0.13µM	0
CC(NC(=O)c1ccco1)c1nc(-c2ccccc2)no1 (centres undefined)	-	-	0[10.9 µM]
COc1ccc(CCNc2nc(C)nc3c2oc2ccccc23)cc1OC	?	?	0
O=c1oc2ccccc2cc1-c1cn2cc(Cc3ccc(Br)cc3)sc2n1	-	-	0[10.9 µM]
Cc1ccc(C)c(-n2c(Cc3cc(=O)[nH]c(=O)[nH]3)nnc2SCC(=O)NCc2ccco2)c1	0	0	0
COc1ccc(N2CCN(C(=O)c3ccc(CS(=O)(=O)c4ccc(OC)cc4)o3)CC2)cc1	?	?	0
Cc1cc(C)cc(NC(=O)c2cc(S(=O)(=O)N3CCc4ccccc43)cn2C)c1	-	-	0[10.9 µM]
COc1ccc(-c2nc3cnc(N4CCNCC4)nc3n(Cc3cccs3)c2=O)cc1	0	0	0
Cc1cc2c(c(=O)n1C1CC1)C(c1cccc(Cl)c1)C(C#N)=C(N)O2 (centres undefined)	?	3.2µM	0
CCOc1ccc(-c2nnc(SCC(=O)N(CC)c3cccc(C)c3)o2)cc1	-	-	0[10.9 µM]
CCOCC(=O)N1CCc2ccccc21	0	0	0
COc1ccc(C(=O)N2CCC[C@@]3(CCN(c4ccncc4)C3)C2)cc1	0	0	-
CCOC(=O)c1cccc(NC(=O)CSc2nnc(-c3ccoc3C)n2CC)c1	0	0	0
Cc1nc2ncnn2c(N2CCN(C(c3ccccc3)c3ccccc3)CC2)c1C	?	32µM	0
Cc1nc(NCc2ccccc2)c2nc(-c3ccccc3)n(CCN3CCCC3)c2n1	?	?	0
CC(C)NC(=O)CCNC(=O)c1ccc(F)cc1	0	0	0
COc1ccc(CCNc2ncnc3c2oc2ccccc23)cc1OC	?	13µM	0
CCc1ccccc1NC(=O)Cn1c(-c2nonc2N)nc2ccccc21	-	-	0[10.9 µM]
SMILES	TSHR ag	HEK293 cAMP cs	Peg3 imprint
COc1ccc2[nH]c(=O)c(CN(C(C)=O)c3cccc(C)c3)cc2c1	0	0	0
CCOC(=O)N1CCN(CC(=O)Nc2cc3c(cc2C(C)=O)OCO3)CC1	0	0	0
CC(Oc1ccc(F)cc1)C(=O)Nc1cc(-c2ccc(F)c(F)c2)no1 (centres undefined)	-	-	0[10.9 µM]
Cc1ccc(-c2cc(C(F)F)n3ncc(C(=O)N4CCN5CCCC5C4)c3n2)cc1 (centres undefined)	?	20µM	0
CC1=C(C(=O)N2CCN(c3cccc(C)c3C)CC2)C2(CCCCC2)OC1=O	-	-	0[10.9 µM]
COc1cccc2cc(-c3nnc(SCC(=O)Nc4cc(C(F)(F)F)ccc4Cl)n3N)oc12	?	25µM	0
CCCCCOc1ccc(C(=O)N(Cc2ccco2)C2CCS(=O)(=O)C2)cc1 (centres undefined)	?	25.1µM	0
CCOc1ccc(-c2nnc(-c3snc(-c4ccc(F)cc4)c3N=CN(C)C)o2)cc1	?	16µM	0
CCN1CCN(c2ncnc3c2oc2nc(C(C)C)c4c(c23)CCC4)CC1	0	0	0
CN(C)c1ncc2nc(-c3ccc(Cl)cc3)c(=O)n(Cc3ccc(F)cc3)c2n1	0	0[0.457 µM]	0
CC1CCCCN1C(=O)c1cnn2c(C(F)(F)F)cc(-c3ccco3)nc12 (centres undefined)	0	0	0
Cc1ccc(S(=O)(=O)N2Cc3ccccc3CC2C(=O)Nc2cc(C)on2)cc1 (centres undefined)	25.1µM	0	0
CCC(=O)N1CCN(c2ccccc2NC(=O)COc2cc(C)ccc2C(C)C)CC1	?	16µM	0
COc1cc(-c2nnc(CSc3nc4ccccc4s3)o2)cc(OC)c1OC	?	32µM	0
CCCCn1c(NC(=O)c2ccccc2Cl)c(C#N)c2nc3ccccc3nc21	0	0	0
CCOc1ccccc1CNC(=O)CCCN1C(=O)CCn2nc(-c3cccn3C)cc21	-	-	0[10.9 µM]
CCOC(=O)C1CCN(S(=O)(=O)c2ccc3[nH]c(=O)oc3c2)CC1	0	0	0
Cc1nc(NC2CCCCC2)c2nc(-c3ccccc3)n(CC3CCN(C)CC3)c2n1	?	?	0
COc1ccc(OC)c(CNC(=O)CCCn2c(=O)c3cccn3c3cccnc32)c1	-	-	0[10.9 µM]
O=C(Nc1ccccc1N1CCN(c2ccc(F)cc2)CC1)c1ccccc1	?	6.3µM	0
COc1ccc(-n2nnnc2C2CCN(S(=O)(=O)c3cccc(Cl)c3C)CC2)cc1	-	-	0[10.9 µM]
CC(C)CCNC(=O)CN1C(=O)CSc2ccc(S(=O)(=O)N3CCCCC3)cc21	-	-	0[10.9 µM]
OCC1OC(c2ccc3c(c2)OCO3)C=CC1Oc1ccc(C2CCCC2)cc1 (centres undefined)	0[11.4 µM]	0[11.4 µM]	-
CCc1c(C)nc(SCC(=O)c2ccc(C)c(C)c2)[nH]c1=O	?	25µM	0
C=CC(=O)CC	?	0	32µM
SMILES	TSHR ag	HEK293 cAMP cs	Peg3 imprint
Cc1ccccc1OCC(=O)Nc1ccccc1N1CCOCC1	?	25µM	0
COc1ccccc1-c1nccc(Nc2ccc(F)cc2)n1	?	?	0
COc1ccccc1CNC(=O)CCc1c(C)c2cc3c(C)c(C)oc3cc2oc1=O	-	-	0[10.9 µM]
O=C(Nc1ccccc1N1CCCCC1)c1cccs1	?	25µM	0
Cn1c(SCC(=O)NC2CCCC2)nnc1-c1ccc(S(=O)(=O)N2CCOCC2)cc1	?	25µM	0
CCCn1c(=O)c(C(=O)NCc2ccncc2)c(O)c2ccccc21	?	?	0
CN(C)CCn1c(C(=O)Nc2ccccc2)cc2ccccc21	?	2µM	0
CCOc1ccc(-c2cc(C(=O)N/N=C/c3ccc(O)c(OC)c3)[nH]n2)cc1	0	0	-
Cc1nc(NCc2ccccc2)c2nc(-c3ccccc3)n(CCN3CCOCC3)c2n1	?	32µM	0
COc1ccccc1-n1c(SCC(=O)NC(C)(C)C)nc(O)cc1=O	0	0	0
CCOc1ccc(NC(=O)c2sc3nc4n(c(=O)c3c2C)CCCC4)cc1	-	-	0[10.9 µM]
CCOc1ccc2nc(-c3ccccc3)[nH]c2c1	?	16µM	0
Cc1ccccc1CN1C(=O)C2(c3ccccc31)N(c1ccccc1)C(=O)CS2(=O)=O (centres undefined)	-	-	0[10.9 µM]
CCCn1c(SCC(=O)Nc2ccccc2-c2ccccc2)nnc1-c1ccoc1C	?	16µM	0
